In the supplement of paper PMC6555819:

Assays:
Assay in all cases: PBM binding z-score (relative to random genomic background probes); higher = stronger binding; sequences stand for … in GC…GCGATTGACAGCGTAGAATGAAGG
[1] = system: PPARg:RXRa DBDmut IVT, anti-RXR (DBD mutation: RXRa K156A/R161A, NR concentration 270 nM, RXRa partner concentration 90 nM)
Outline: (§1)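 Antibodies against each partner of ligand-free nuclear receptor dimers (one per run) detected binding on custom Agilent 4×180K protein-binding microarrays after 1 h incubation. The double-stranded probes had 34-nt variable regions carrying direct-repeat seeds, single-nucleotide variants, half-site ablations and random human genomic background sequences. Binding z-scores, from regression-normalized fluorescence, use the random background probes as reference.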

[2] = system: PPARg:RXRa IVT, anti-PPARg (NR concentration 270 nM, RXRa partner concentration 90 nM)
Outline: as §1

[3] = system: PPARg DBDmut:RXRa IVT, anti-PPARg (DBD mutation: PPARg1 K132A/R137A, NR concentration 270 nM, RXRa partner concentration 90 nM)
Outline: as §1

[4] = system: PPARg DBDmut IVT, anti-PPARg (DBD mutation: PPARg1 K132A/R137A, NR concentration 270 nM)
Outline: as §1

[5] = system: PPARg homodimer (NR concentration 180 nM)
Outline: as §1

[6] = system: PXR:RXRa (NR concentration 270 nM, RXRa partner concentration 90 nM)
Outline: as §1

[7] = system: PXR homodimer (NR concentration 270 nM)
Outline: as §1

[8] = system: RARa:RXR (NR concentration 270 nM, RXRa partner concentration 90 nM)
Outline: as §1

[9] = system: RARa homodimer (NR concentration 270 nM)
Outline: as §1

[10] = system: RARb:RXRa (NR concentration 270 nM, RXRa partner concentration 90 nM)
Outline: as §1

Sequence	PBM binding z-score [1]	PBM binding z-score [2]	PBM binding z-score [3]	PBM binding z-score [4]	PBM binding z-score [5]	PBM binding z-score [6]	PBM binding z-score [7]	PBM binding z-score [8]	PBM binding z-score [9]	PBM binding z-score [10]
CGTCAAAGTTCAAATAAGGTAACGTAAAGCACGC	0.597	2.21	0.83	1.03	4.04	5.39	5.14	4.21	2.53	5.08
ATCTCTTGGTAACAAGTTCAGTGAAAGAGAGGAC	-0.454	0.272	0.927	1.13	0.303	1.67	1.14	0.676	0.0703	1.37
CGTCATAGTTCAACTAAGGTAACGTAAAGCACGC	0.114	1.07	0.48	1.14	1.81	3.86	1.23	2.73	1.04	3.59
AATACAGGGTCATCGTAGGCCAGACTACGCACAG	2.63	4.16	1.31	1.03	2.16	4.73	0.736	4.7	0.914	4.5
GGAACGAGGGCGAAGTTGATAGCATCTGTCGACG	1.27	1.23	0.2	-0.848	0.0285	-0.347	-0.365	-0.254	-0.834	0.606
ATCGAAAGGTCGACGAGGTGAGTATCCACCGTTT	0.709	1.86	0.578	0.779	1.21	2.78	0.403	3.19	0.424	3.84
CGTCCAAGGTCAGCAGGTCAGTCAAAGCGACGTG	2.82	3.69	0.0784	-0.246	3.64	3.71	0.514	4.81	0.95	5.08
CCTTACGGGTCACTGGCAGGTTATAGCATTTGGA	2.85	3.68	0.22	1.16	3.67	4.02	0.0403	5.02	0.895	3.99
TCATATAGGTAAGAGGTGAAAGTCGGTGTGGTAA	4.67	4.43	1.44	0.671	1.73	1.31	0.509	2	1.54	1.44
CCTTACGCGTCACGAGGTTATAGCACGACGAGCG	0.147	0.154	0.124	0.548	1.05	1.03	0.532	1.15	0.761	0.811
ACTAGTTGGTCAGCTGTGGTCACACACAATTCGG	1.14	0.902	0.0939	0.115	0.101	0.312	-0.402	0.442	0.116	1.23
TCATATAGGTCATACAGGTGAAAGTCGGCATCTA	6.93	6.78	2.18	2.34	2.69	3.62	1.06	4.44	2.39	4.2
TCAGACACGTGAAGGTAACTCAGGTACGCAGTCG	2.01	0.0169	-0.15	-0.175	0.0115	0.416	-0.294	0.632	-0.256	0.338
GGTAGTTGGTCAGTAAAAGGTCACACACCGGTCG	0.823	3.16	0.932	0.24	4.48	4.95	1.37	5.68	3	4.28
TCTATTAGTTGATTAGGGCAACCCAAACAGCGGA	1.83	1.56	1.32	1.89	0.811	0.65	0.299	0.776	1.44	0.917
ATCGAAAGGTCGAAGAGGTGAGTATACACCGTTT	-0.0174	1.75	0.444	0.332	1.01	2.82	0.5	3.46	0.27	3.62
ACAGACAGGTGAGTGCAGGTAACTCAGCTGGACG	0.771	1.05	0.0571	-0.297	-0.465	-0.0581	-0.0579	-0.416	-0.183	0.35
ATATGTAAGTTACATCCGGGTCATTCAGGCTATG	1.5	2.35	1.58	1.58	1.11	3.02	2.6	2.96	0.872	1.72
GGAACGCGGGCATTCGAGTTGATAGCATGGCGAT	-0.393	-0.666	-1.41	-1.44	-1.1	-0.103	-0.449	-0.652	-1.13	-0.209
TATACAGGGTCGAAGGCCAGAGTACGAATGTCGA	-0.348	1.5	1.05	0.465	0.74	1.01	-0.0237	1.61	-0.116	1.75
TAGCCTAGGTCATTGAGGGGCCAGTATAGAAAGC	1.9	2.84	0.198	0.125	2.84	2.36	-0.0238	3.39	-0.506	3.93
TTACCAAGGTGAGCTGAGGTCGATGATCCAACTC	0.764	2.27	-0.223	-0.4	-0.24	3.58	-0.352	1.23	-0.656	1.72
CGAACTAGGTCACCGGAAGGTCAAAGTCCGCATG	7.98	8.54	0.875	0.855	8.74	5.95	2.08	7.52	2.97	5.2
AGCCAAAGTTCATCTAGGTAACGTAAGATATGCT	0.587	3.45	1.13	0.579	3.87	5.16	6.7	3.87	2.24	4.94
ATATGTAGTTTAAGGGTCATTCAGGTTGGTTCGC	1.53	3.45	1.66	1.44	3.5	5.01	3.06	4.34	2.87	3.42
